Assay results reported in PubChem BioAssay AID1159580 (chemical genetic matrix, 2015).
The campaign covered roughly 5,500 compounds. About 2,000 (36%) were called active. Roughly 18% stayed inconclusive and do not appear here. Rule as the data show it: active = normalized growth mostly below about 0.91 (no sharp cut-off); inconclusive = no clear call, values can overlap the other calls; inactive = mostly above about 0.92. The list shows a part of the results.

Test: chemical genetic growth profiling, strain panel (AID 1159580);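 also: tested at 20 µM; growth read once vehicle control cultures reached saturation at 30 °C; 1 = growth at the plate median or of vehicle wells; lower values mean less growth of the strain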
Details: growth OD

Measured: normalized growth

C[C@@H]1CC[C@H]2C(C)(C)C3CC12CC[C@@]3(C)O (some centres not stated)
active: S. cerevisiae deletion strains, locus YKL160W, strain elf1, active compounds read low 0.813 | S. cerevisiae deletion strains, locus YLL026W, active compounds read low 0.747 | S. cerevisiae deletion strains, locus YLL041C, strain sdh2, active compounds read low 0.926 | S. cerevisiae deletion strains, locus YLR027C, strain aat2, active compounds read low 0.781 | S. cerevisiae deletion strains, locus YLR221C, strain rsa3, active compounds read low 0.745 | S. cerevisiae deletion strains, locus YLR258W, strain gsy2, active compounds read low 0.831 | S. cerevisiae deletion strains, locus YLR262C, strain YPT6 (second series), active compounds read low 0.549 | S. cerevisiae deletion strains, locus YLR320W, strain mms22, active compounds read low 0.628 | S. cerevisiae deletion strains, locus YLR330W, strain CHS5, active compounds read low 0.876 | S. cerevisiae deletion strains, locus YLR342W, strain FKS1, active compounds read low 0.861 | S. cerevisiae deletion strains, locus YLR357W, strain rsc2, active compounds read low 0.754 | S. cerevisiae deletion strains, locus YLR418C, strain cdc73, active compounds read low 0.824 | S. cerevisiae deletion strains, locus YML120C, strain ndi1, active compounds read low 0.786 | S. cerevisiae deletion strains, locus YMR058W, strain fet3, active compounds read low 0.891 | S. cerevisiae deletion strains, locus YMR125W, strain sto1, active compounds read low 0.83 | S. cerevisiae deletion strains, locus YMR205C, strain PFK2, active compounds read low 0.697 | S. cerevisiae deletion strains, locus YMR231W, strain pep5, active compounds read low 0.878 | S. cerevisiae deletion strains, locus YNL071W, strain lat1, active compounds read low 0.616 | S. cerevisiae deletion strains, locus YNL209W, strain ssb2, active compounds read low 0.869 | S. cerevisiae deletion strains, locus YNL233W, strain BNI4, active compounds read low 0.83 | S. cerevisiae deletion strains, locus YNL248C, strain rpa49, active compounds read low 0.879 | S. cerevisiae deletion strains, locus YNL298W, strain CLA4, active compounds read low 0.884 | S. cerevisiae deletion strains, locus YNR052C, strain pop2, active compounds read low 0.865 | S. cerevisiae deletion strains, locus YOR001W, strain rrp6, active compounds read low 0.81 | S. cerevisiae deletion strains, locus YOR070C, strain gyp1, active compounds read low 0.813 | S. cerevisiae deletion strains, locus YOR083W, strain WHI5, active compounds read low 0.743 | S. cerevisiae deletion strains, locus YOR106W, strain vam3, active compounds read low 0.713 | S. cerevisiae deletion strains, locus YOR265W, strain rbl2, active compounds read low 0.916 | S. cerevisiae deletion strains, locus YOR270C, strain vph1, active compounds read low 0.618 | S. cerevisiae deletion strains, locus YOR290C, strain snf2, active compounds read low 0.784 | S. cerevisiae deletion strains, locus YPL051W, strain arl3, active compounds read low 0.707 | S. cerevisiae deletion strains, locus YPL078C, strain atp4, active compounds read low 0.837 | S. cerevisiae deletion strains, locus YPL106C, strain sse1, active compounds read low 0.654
inactive: S. cerevisiae deletion strains, locus YJR066W, strain TOR1, active compounds read low 0.975 | S. cerevisiae deletion strains, locus YKL009W, strain mrt4, active compounds read low 0.893 | S. cerevisiae deletion strains, locus YKL068W, active compounds read low 1.01 | S. cerevisiae deletion strains, locus YKL085W, strain MDH1 (second series), active compounds read low 0.961 | S. cerevisiae deletion strains, locus YKL085W, strain MDH1, active compounds read low 0.961 | S. cerevisiae deletion strains, locus YKL190W, strain CNB1, active compounds read low 1.01 | S. cerevisiae deletion strains, locus YKR001C, strain vps1, active compounds read low 0.933 | S. cerevisiae deletion strains, locus YKR026C, strain gcn3, active compounds read low 0.994 | S. cerevisiae deletion strains, locus YKR091W, strain srl3, active compounds read low 0.934 | S. cerevisiae deletion strains, locus YLL001W, strain dnm1, active compounds read low 0.949 | S. cerevisiae deletion strains, locus YLR039C, strain RIC1, active compounds read low 0.849 | S. cerevisiae deletion strains, locus YLR058C, strain SHM2, active compounds read low 1 | S. cerevisiae deletion strains, locus YLR102C, strain apc9, active compounds read low 0.989 | S. cerevisiae deletion strains, locus YLR113W, strain HOG1, active compounds read low 0.968 | S. cerevisiae deletion strains, locus YLR262C, strain YPT6, active compounds read low 0.841 | S. cerevisiae deletion strains, locus YLR268W, strain sec22, active compounds read low 0.961 | S. cerevisiae deletion strains, locus YLR342W, strain FKS1 (second series), active compounds read low 0.886 | S. cerevisiae deletion strains, locus YLR370C, strain arc18, active compounds read low 0.92 | S. cerevisiae deletion strains, locus YLR371W, strain rom2, active compounds read low 0.915 | S. cerevisiae deletion strains, locus YLR384C, strain iki3, active compounds read low 0.988 | S. cerevisiae deletion strains, locus YML016C, strain PPZ1, active compounds read low 1.01 | S. cerevisiae deletion strains, locus YML032C, strain rad52, active compounds read low 0.917 | S. cerevisiae deletion strains, locus YML124C, strain tub3, active compounds read low 0.99 | S. cerevisiae deletion strains, locus YMR078C, strain ctf18, active compounds read low 0.998 | S. cerevisiae deletion strains, locus YMR129W, active compounds read low 1.01 | S. cerevisiae deletion strains, locus YMR223W, strain ubp8, active compounds read low 0.952 | S. cerevisiae deletion strains, locus YMR307W, strain GAS1, active compounds read low 0.707 | S. cerevisiae deletion strains, locus YNL067W, strain RPL9B, active compounds read low 0.987 | S. cerevisiae deletion strains, locus YNL183C, strain NPR1, active compounds read low 0.976 | S. cerevisiae deletion strains, locus YNL250W, strain rad50, active compounds read low 0.956 | S. cerevisiae deletion strains, locus YNL271C, strain bni1, active compounds read low 0.938 | S. cerevisiae deletion strains, locus YNL307C, strain MCK1, active compounds read low 0.977 | S. cerevisiae deletion strains, locus YNL322C, strain KRE1 (second series), active compounds read low 0.971 | S. cerevisiae deletion strains, locus YNR049C, strain mso1, active compounds read low 1 | S. cerevisiae deletion strains, locus YOL006C, strain TOP1, active compounds read low 0.982 | S. cerevisiae deletion strains, locus YOL012C, strain htz1 0.706 | S. cerevisiae deletion strains, locus YOL147C, strain pex11, active compounds read low 0.965 | S. cerevisiae deletion strains, locus YOR061W, strain CKA2, active compounds read low 0.958 | S. cerevisiae deletion strains, locus YOR069W, strain VPS5, active compounds read low 0.998 | S. cerevisiae deletion strains, locus YOR080W, strain dia2, active compounds read low 0.967 | S. cerevisiae deletion strains, locus YOR136W, strain idh2, active compounds read low 0.959 | S. cerevisiae deletion strains, locus YOR144C, strain elg1, active compounds read low 0.972 | S. cerevisiae deletion strains, locus YOR184W, strain ser1, active compounds read low 0.9 | S. cerevisiae deletion strains, locus YOR231W, strain MKK1, active compounds read low 0.986 | S. cerevisiae deletion strains, locus YOR316C, strain cot1, active compounds read low 0.987 | S. cerevisiae deletion strains, locus YPL240C, strain hsp82, active compounds read low 0.952 | S. cerevisiae deletion strains, locus YPL241C, strain CIN2, active compounds read low 1.02 | S. cerevisiae deletion strains, locus YPL256C, strain CLN2, active compounds read low 0.969 | S. cerevisiae deletion strains, locus YPR119W, strain clb2, active compounds read low 1 | S. cerevisiae deletion strains, locus YPR141C, strain kar3, active compounds read low 0.991 | S. cerevisiae deletion strains, locus YPR163C, strain tif3, active compounds read low 0.993 | S. cerevisiae deletion strains, locus YPR167C, strain met16, active compounds read low 0.981 | S. cerevisiae deletion strains, strain wtn01, active compounds read low 0.926 | S. cerevisiae strains, strain wild type, active compounds read low 0.965
